Experimental data: PubChem BioAssay (Tox21)
“And” between values parts separate entries of the source, which are not always exact repeats. Equal entries are not always repeated. Results filed as inconclusive are left out. Where a call stands in place of a potency, no number is given. More than one record can exist for a structure, and the calls need not agree. The source made the active and inactive calls. Unless noted, calls follow the shape of the dose curve; as a rule, active = well fitted curve in the direction sought with a large enough effect in the repeat runs; inconclusive = weak or mixed curves; inactive = no such curve, though single readings can be large; an effect the other way counts as inactive or inconclusive.

Assays:
[1] = qHTS assay to identify small molecule antagonists of the progesterone receptor (PR) signaling pathway - cell viability counter screen (AID 1346798); also: series mostly up to about 92 µM; nearly all actives have a fitted effect of over 50% in size
Summary of the method: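 Viability was determined by ATP-based luminescence (CellTiter-Glo) in PR-UAS-bla HEK293T cells cultured in 2% charcoal-stripped serum and incubated 16 hr with compounds under R5020 stimulation.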

[2] = qHTS assay to identify small molecule agonists of the progesterone receptor (PR) signaling pathway - cell viability counter screen (AID 1346799; calls by dose curve; also: nearly all actives have a fitted effect of over 45% in size)
Summary of the method: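 Viability was scored by ATP luminescence (CellTiter-Glo, 30 min, room temperature) in the same wells used for the reporter readout, after 16 hr compound exposure of PR-UAS-bla HEK293T cells.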

[3] = qHTS assay to identify small molecule antagonists of the TGF-beta/Smad signaling pathway - cell viability counter screen (AID 1346824); also: nearly all actives have a fitted effect of over 50% in size
Summary of the method: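 SBE-bla HEK 293T cells, incubated overnight, then compound plus 0.25 ng/mL TGF-beta1 (stock added) for 5 hr at 37 C. Viability was read in the same wells by CellTiter-Glo luminescence after 30 min at room temperature.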

[4] = qHTS assay to identify small molecule agonists of the TGF-beta/Smad signaling pathway - cell viability counter screen (AID 1346829); also: top concentration of the series differs between compounds; nearly all actives have a fitted effect of over 45% in size
Summary of the method: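 Here the cytotoxicity of library compounds is measured in SBE-bla HEK 293T cells treated for 5 hr, using CellTiter-Glo added to wells already read for the beta-lactamase reporter.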

[5] = qHTS assay to identify small molecule agonists of the TGF-beta/Smad signaling pathway (AID 1346859; active = well fitted activation curve with a large enough effect in the signal ratio in the repeat runs, not every such curve was filed as active; the % refers to the signal ratio; also: series mostly up to about 77 µM)
Summary of the method: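 Dual-wavelength fluorescence (460/530 nm emission) quantified beta-lactamase expression under the Smad binding element in HEK 293T cells following 5 hr compound treatment at 37 C.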

[6] = target: Thyrotropin-releasing hormone receptor (Homo sapiens) (UniProt P34981); test: qHTS assay to identify small molecule antagonists of the thyrotropin-releasing hormone receptor (TRHR) signaling pathway (AID 1346877; active = well fitted inhibition curve with a large enough effect in the repeat runs, not every such curve was filed as active; also: series mostly up to about 51 µM)
Summary of the method: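 Following an 18 h incubation at 37 °C and a 2 h calcium dye load, TRHR-HEK293 cells were exposed to compound (5 min, room temperature) and challenged with TRH, 1 nM final.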

[7] = target: Thyrotropin-releasing hormone receptor (Homo sapiens) (UniProt P34981); test: qHTS assay to identify small molecule agonists of the thyrotropin-releasing hormone receptor (TRHR) signaling pathway (AID 1346891; calls by dose curve; also: potency is read from the fitted curve at half-maximal effect;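 as to activation: HEK293 cells expressing TRHR with calcium dye readout; series mostly up to about 58 µM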)
Summary of the method: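 Kinetic fluorescence (3 min, 1 s intervals) reported intracellular calcium after compound transfer onto TRHR-Hek293 cells pre-loaded with dye for 2 h at 37 °C.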

[8] = Human pregnane X receptor (PXR) small molecule agonists, qHTS cell viability counter screen (AID 1346977); also: nearly all actives have a fitted effect of over 50% in size
Summary of the method: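 HepG2 cells stably carrying the PXR-Luc reporter are cultured with 5% charcoal-stripped FBS and treated with compounds for 24hr. CellTiter-Fluor is added at 23hr and fluorescence is read after 1hr.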

[9] = Caspase-3/7 induction in HepG2 cells by small molecules, qHTS assay (AID 1346978); also: nearly all actives have a fitted effect of over 15% in size
Summary of the method: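 Wild-type HepG2 cells, 2,000/well, settled 5 hr at 37 C and 5% CO2, then compound-treated for 17 hr; caspase-3/7 activity read by luminescent Caspase-Glo 3/7 after 30 min at room temperature.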

[10] = Caspase-3/7 induction in CHO-K1 cells by small molecules, qHTS cell viability counter screen (AID 1346979); also: nearly all actives have a fitted effect of over 35% in size
Summary of the method: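 Seeding: 1,500 CHO-K1 cells/well. Rest: 5hr, 37C. Treatment: compounds in DMSO, 16hr. Read: CellTiter-Fluor, 1hr, fluorescence.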

[11] = Caspase-3/7 induction in CHO-K1 cells by small molecules, qHTS assay (AID 1346980); also: nearly all actives have a fitted effect of over 15% in size
Summary of the method: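 Wild-type CHO-K1 cells exposed to compounds for 17hr at 37 C, 5% CO2. Caspase-3/7 activity then measured by Caspase-Glo 3/7 luminescence after 30min at room temperature.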

[12] = target: Nuclear receptor subfamily 1 group I member 2 (Homo sapiens) (UniProt O75469); test: Human pregnane X receptor (PXR) small molecule agonists, qHTS assay (AID 1346982); also: nearly all actives have a fitted effect of over 35% in size; also: potency is read from the fitted curve at half-maximal effect
Summary of the method: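 Compound-induced hPXR transactivation of a CYP3A4 luciferase reporter was scored in HepG2 PXR-Luc cells over 24 hr at 37 C, 5% CO2, by luminescence.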

[13] = target: Acetylcholinesterase (Homo sapiens) (UniProt P22303); test: Acetylcholinesterase (AChE) small molecule antagonists: colormetric cell-based qHTS assay (AID 1347395; calls by dose curve; also: nearly all actives have a fitted effect of over 30% in size)
Summary of the method: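 Quantitative HTS in attached SH-SY5Y cells: 30 min compound exposure, then 90 min with acetylthiocholine and DTNB at 37 C; colour from thiocholine reports AChE activity.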

[14] = target: Acetylcholinesterase (Homo sapiens) (UniProt P22303); test: Acetylcholinesterase (AChE) small molecule antagonists: enzyme-based qHTS assay (AID 1347397; calls by dose curve; also: nearly all actives have a fitted effect of over 55% in size); settings: Potency: AChE enzyme activity inhibition
Summary of the method: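 Enzyme inhibition was scored from DTNB-detected thiocholine formed by recombinant human AChE acting on acetylthiocholine. The 30 min compound preincubation and 10 min substrate reaction were both run at room temperature, with DMSO as vehicle control.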

[15] = target: Acetylcholinesterase (Homo sapiens) (UniProt P22303); test: Acetylcholinesterase (AChE) small molecule antagonists: fluorescence cell-based qHTS assay (AID 1347398; calls by dose curve; also: nearly all actives have a fitted effect of over 50% in size); settings: Potency: AChE activity
Summary of the method: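 Endogenous acetylcholinesterase of SH-SY5Y neuroblastoma cells is measured in situ. After overnight attachment and 30 min compound exposure, cells receive acetylthiocholine and Thiolite Green; fluorescence is read after 40 min at room temperature.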

[16] = target: Acetylcholinesterase (Homo sapiens) (UniProt P22303); test: Acetylcholinesterase (AChE) small molecule antagonists: enzyme-based qHTS assay with human liver microsomes (AID 1347399; calls by dose curve; also: nearly all actives have a fitted effect of over 60% in size); settings: Potency: qHTS inhibition
Summary of the method: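 Recombinant human AChE (50 mU/mL in the enzyme mix) and human liver microsomes (0.25 mg/mL final) were preincubated with compound and NADPH (0.25 mg/mL final) for 30 min at 37 C. Acetylthiocholine/DTNB was then added; thiocholine was read colorimetrically after 10 min at room temperature.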

[17] = target: Cytochrome P450 2D6 (Homo sapiens) (UniProt P10635); test: Cytochrome P450 Family 2 Subfamily D Member 6 (CYP2D6) small molecule antagonists: luciferase reporter qHTS assay (AID 1671196); also: nearly all actives have a fitted effect of over 50% in size; also: potency is read from the fitted curve at half-maximal effect
Summary of the method: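 Each well received CYP2D6 with its proluciferin substrate and chemical, sat 10 min, then got NADPH regeneration solution for 1 h at room temperature. Luminescence in RLU served as the activity measure.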

[18] = target: Nuclear receptor subfamily 1 group I member 2 (Rattus norvegicus) (UniProt Q9R1A7); test: Rat pregnane X receptor (rPXR) activation by small molecules, qHTS assay (AID 1346983); settings: rPXR luciferase reporter cells, One-Glo luminescence, 24 h; stronger effect = higher value; also: nearly all actives have a fitted effect of over 20% in size
Summary of the method: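 Cell-based rPXR activation assay: rPXR cells, 2,000 per well, rested 5hr at 37 C, then exposed to compounds in DMSO for 24 hr at 37 C. Luciferase activity read by One-Glo luminescence after 30 min at room temperature.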

[19] = target: Nuclear receptor subfamily 1 group I member 2 (Homo sapiens) (UniProt O75469); test: CYP3A4 induction through human pregnane X receptor (PXR) by small molecules, qHTS assay (AID 1346984); also: nearly all actives have a fitted effect of over 40% in size
Summary of the method: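 Readings come from a luciferase reporter: DPX-2 cells, which are HepG2 cotransfected with PXR and a CYP3A4-promoter construct, were exposed to test compounds for 24 h at 37C before One-Glo detection.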

[20] = Caspase-3/7 induction in HepG2 cells by small molecules, qHTS cell viability counter screen (AID 1346981); also: series mostly up to about 92 µM; nearly all actives have a fitted effect of over 30% in size
Summary of the method: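 Viability determined by CellTiter-Fluor fluorescence in HepG2 wells also used for the luminescent Caspase-Glo 3/7 read. Compounds were present for 16 hr at 37 C, 5% CO2 before reagent addition.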

Cytochrome P450 2D6 (Homo sapiens), sequence (P10635 whole entry, looked up): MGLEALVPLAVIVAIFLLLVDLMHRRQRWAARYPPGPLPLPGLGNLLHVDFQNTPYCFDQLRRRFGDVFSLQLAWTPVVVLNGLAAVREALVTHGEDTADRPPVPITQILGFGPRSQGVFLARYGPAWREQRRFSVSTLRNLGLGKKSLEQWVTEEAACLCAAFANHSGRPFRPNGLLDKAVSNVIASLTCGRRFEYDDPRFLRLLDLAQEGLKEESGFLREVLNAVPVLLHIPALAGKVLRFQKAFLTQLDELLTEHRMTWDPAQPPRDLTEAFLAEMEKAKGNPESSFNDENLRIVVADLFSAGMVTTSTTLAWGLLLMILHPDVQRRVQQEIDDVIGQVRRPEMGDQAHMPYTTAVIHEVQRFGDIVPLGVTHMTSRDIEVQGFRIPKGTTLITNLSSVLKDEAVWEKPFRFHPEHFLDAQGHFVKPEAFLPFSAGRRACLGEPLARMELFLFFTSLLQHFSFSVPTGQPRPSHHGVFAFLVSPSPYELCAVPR
Nuclear receptor subfamily 1 group I member 2 (Homo sapiens), sequence (O75469 whole entry, looked up): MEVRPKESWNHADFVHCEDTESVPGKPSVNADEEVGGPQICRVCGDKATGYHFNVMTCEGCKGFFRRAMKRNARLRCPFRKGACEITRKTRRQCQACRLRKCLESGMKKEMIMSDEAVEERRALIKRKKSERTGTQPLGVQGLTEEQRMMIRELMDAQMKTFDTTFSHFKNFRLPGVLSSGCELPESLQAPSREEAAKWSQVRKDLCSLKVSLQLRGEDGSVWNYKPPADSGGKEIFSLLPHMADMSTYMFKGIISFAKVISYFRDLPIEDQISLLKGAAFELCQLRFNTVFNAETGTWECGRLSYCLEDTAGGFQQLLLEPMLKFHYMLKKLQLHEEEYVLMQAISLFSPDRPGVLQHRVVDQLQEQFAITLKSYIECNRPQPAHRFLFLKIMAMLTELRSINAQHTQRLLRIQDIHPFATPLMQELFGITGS
Thyrotropin-releasing hormone receptor (Homo sapiens), sequence (P34981 whole entry, looked up): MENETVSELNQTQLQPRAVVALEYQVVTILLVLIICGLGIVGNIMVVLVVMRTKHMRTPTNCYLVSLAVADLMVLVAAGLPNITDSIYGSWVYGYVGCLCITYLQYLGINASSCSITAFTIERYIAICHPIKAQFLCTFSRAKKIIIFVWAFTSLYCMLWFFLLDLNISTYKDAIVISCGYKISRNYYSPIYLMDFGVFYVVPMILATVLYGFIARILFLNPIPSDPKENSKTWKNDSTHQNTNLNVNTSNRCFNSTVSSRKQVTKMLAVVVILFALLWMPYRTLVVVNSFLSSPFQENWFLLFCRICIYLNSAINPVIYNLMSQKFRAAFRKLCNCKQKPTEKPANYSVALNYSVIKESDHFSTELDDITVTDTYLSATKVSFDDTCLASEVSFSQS
Acetylcholinesterase (Homo sapiens), sequence (P22303 whole entry, looked up): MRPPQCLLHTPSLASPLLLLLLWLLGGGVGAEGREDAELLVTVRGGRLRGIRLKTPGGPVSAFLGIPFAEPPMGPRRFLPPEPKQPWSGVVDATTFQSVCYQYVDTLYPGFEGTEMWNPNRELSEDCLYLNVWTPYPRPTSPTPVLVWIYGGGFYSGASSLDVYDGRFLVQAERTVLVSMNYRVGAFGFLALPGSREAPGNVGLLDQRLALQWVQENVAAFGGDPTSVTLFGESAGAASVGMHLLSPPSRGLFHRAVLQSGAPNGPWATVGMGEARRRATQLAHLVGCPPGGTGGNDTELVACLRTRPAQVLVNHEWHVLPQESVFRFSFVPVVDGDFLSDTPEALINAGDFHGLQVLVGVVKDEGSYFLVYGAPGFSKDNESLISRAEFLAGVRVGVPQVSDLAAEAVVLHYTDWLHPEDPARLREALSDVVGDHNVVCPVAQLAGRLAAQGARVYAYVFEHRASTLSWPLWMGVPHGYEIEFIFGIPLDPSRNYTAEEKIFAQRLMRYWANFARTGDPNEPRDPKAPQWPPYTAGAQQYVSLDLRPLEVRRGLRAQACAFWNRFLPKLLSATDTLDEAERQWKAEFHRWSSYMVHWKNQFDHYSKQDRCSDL
Nuclear receptor subfamily 1 group I member 2 (Rattus norvegicus), sequence (Q9R1A7 whole entry, looked up): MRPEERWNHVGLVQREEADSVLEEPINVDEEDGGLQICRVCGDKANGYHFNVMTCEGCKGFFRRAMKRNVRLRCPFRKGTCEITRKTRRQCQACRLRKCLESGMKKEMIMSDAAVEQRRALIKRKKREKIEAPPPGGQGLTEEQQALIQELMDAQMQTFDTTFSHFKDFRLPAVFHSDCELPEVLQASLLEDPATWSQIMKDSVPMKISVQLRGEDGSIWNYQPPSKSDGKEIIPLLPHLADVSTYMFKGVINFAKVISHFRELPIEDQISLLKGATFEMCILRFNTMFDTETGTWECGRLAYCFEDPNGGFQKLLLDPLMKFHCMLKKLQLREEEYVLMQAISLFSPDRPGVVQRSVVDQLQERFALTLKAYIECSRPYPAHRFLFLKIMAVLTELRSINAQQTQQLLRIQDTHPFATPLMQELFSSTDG

In the case of `CN=C=S`, the Potency [1] is reported as “inactive”, the Potency [2] is reported as “inactive” and the Potency [3] is reported as “inactive”. For the same compound, the outcome [4] was “inactive”, the Potency [5] was “inactive” and the outcome [6] was “inactive”. The Potency [7] was “inactive”, the Potency [8] was “inactive” and the outcome [9] was “inactive”. The Potency [10] was “inactive”, the outcome [11] was “inactive” and the Potency [12] was 30.9 µM (active) and inactive. The Potency [13] was “inactive”, the Potency [14] was “inactive” and the Potency [15] was “inactive”. The Potency [16] was “inactive” and the Potency [17] was “inactive”.

In the case of `CC1OC(C)OC(C)O1` (stereo not given), the Potency [1] is reported as “inactive”, the Potency [2] is reported as “inactive” and the Potency [3] is reported as “inactive”. For the same compound, the outcome [4] was “inactive”, the Potency [5] was “inactive” and the Potency [8] was “inactive”. For the same compound, the outcome [9] was “inactive”, the Potency [10] was “inactive” and the outcome [11] was “inactive”. The Potency [12] was “inactive”, the max activation [18] was -1.58% (inactive) and 0.0541% (inactive) and the outcome [19] was “inactive”. For the same compound, the Potency [13] was “inactive”, the Potency [15] was “inactive” and the Potency [16] was “inactive”. For the same compound, the Potency [17] was “inactive”.

In the case of `CC(Oc1ccc(Cl)cc1Cl)C(=O)O` (stereo not given), the Potency [1] is reported as “inactive”, the Potency [2] is reported as “inactive” and the Potency [3] is reported as “inactive”. For the same compound, the outcome [4] was “inactive”, the Potency [5] was “inactive” and the outcome [6] was “inactive”. For the same compound, the Potency [7] was “inactive”, the Potency [8] was “inactive” and the outcome [9] was “inactive”. For the same compound, the Potency [10] was “inactive”, the outcome [11] was “inactive” and the Potency [12] was “inactive”. For the same compound, the Potency [13] was “inactive”, the Potency [14] was “inactive” and the Potency [15] was “inactive”. The Potency [16] was “inactive” and the Potency [17] was “inactive”.

With `[N-]=[N+]=[N-]` the Potency [1] was “inactive”, the Potency [2] was “inactive” and the Potency [3] was “inactive”. The outcome [4] was “inactive”, the Potency [5] was “inactive” and the outcome [6] was “inactive”. For the same compound, the Potency [7] was “inactive”, the Potency [8] was “inactive” and the outcome [9] was “inactive”. For the same compound, the Potency [10] was “inactive”, the outcome [11] was “inactive” and the Potency [20] was “inactive”. For the same compound, the Potency [13] was “inactive”, the Potency [15] was “inactive” and the Potency [16] was “inactive”. The Potency [17] was 38.6 µM (active) and inactive.

For `C1CN2CCN1CC2`, the Potency [2] was “inactive”, the Potency [3] was “inactive” and the outcome [4] was “inactive”. The Potency [5] was “inactive”, the outcome [6] was “inactive” and the Potency [7] was “inactive and 34.7 µM (active)”. The Potency [8] was “inactive”, the outcome [9] was “inactive” and the Potency [10] was “inactive”. The outcome [11] was “inactive”, the Potency [20] was “inactive” and the Potency [13] was “inactive”. The Potency [14] was “inactive”, the Potency [15] was “inactive” and the Potency [16] was “inactive”. For the same compound, the Potency [17] was “inactive”.

With `Nc1ccc(Cc2ccc(N)cc2)cc1` the Potency [1] was “inactive”, the Potency [2] was “inactive” and the outcome [4] was “inactive”. For the same compound, the Potency [5] was “inactive”, the outcome [6] was “inactive” and the Potency [7] was “inactive”. For the same compound, the Potency [8] was “inactive”, the outcome [9] was “inactive” and the Potency [10] was “inactive”. For the same compound, the outcome [11] was “inactive”, the Potency [20] was “inactive” and the Potency [12] was 60.1 µM (active) and inactive. The Potency [13] was “inactive”, the Potency [15] was “inactive” and the Potency [16] was “inactive”. The Potency [17] was “inactive”.

In the case of `CCC12COCN1COC2`, the Potency [1] is reported as “inactive”, the Potency [2] is reported as “inactive” and the outcome [4] is reported as “inactive”. The Potency [5] was “inactive”, the Potency [8] was “inactive” and the outcome [9] was “inactive”. For the same compound, the Potency [10] was “inactive”, the outcome [11] was “inactive” and the Potency [20] was “inactive”. For the same compound, the Potency [13] was “inactive”, the Potency [14] was “inactive” and the Potency [15] was “inactive”. For the same compound, the Potency [16] was “inactive” and the Potency [17] was “inactive”.

In the case of `C=CC(N)=O`, the Potency [2] is reported as “inactive”, the Potency [3] is reported as “inactive” and the outcome [4] is reported as “inactive”. The Potency [5] was “inactive”, the outcome [6] was “inactive” and the Potency [7] was “inactive”. For the same compound, the Potency [8] was “inactive”, the outcome [9] was “inactive” and the Potency [10] was “inactive”. For the same compound, the outcome [11] was “inactive”, the Potency [20] was “inactive” and the Potency [12] was “inactive”.

In the case of `CN(C)N=O`, the Potency [1] is reported as “inactive”, the Potency [2] is reported as “inactive” and the outcome [4] is reported as “inactive”. The Potency [5] was “inactive”, the outcome [6] was “inactive” and the Potency [7] was “inactive”. For the same compound, the Potency [8] was “inactive”, the outcome [9] was “inactive” and the Potency [10] was “inactive”. The outcome [11] was “inactive”, the Potency [20] was “inactive” and the Potency [13] was “inactive”. The Potency [14] was “inactive”, the Potency [15] was “inactive” and the Potency [16] was “inactive”. The Potency [17] was “inactive”.
